Consider 18 molecules from article PMC12136788.

Whole data set: some 24,000 sequences, median “enrichment r” near 0.99, cut for the highest 2% near 3.7. The full list was thinned out, with the highest values kept by preference.

The chains are these.
T1: UNK ZnF1-3 (human, UniProt Q9C0B0 31-174)
T1 sequence: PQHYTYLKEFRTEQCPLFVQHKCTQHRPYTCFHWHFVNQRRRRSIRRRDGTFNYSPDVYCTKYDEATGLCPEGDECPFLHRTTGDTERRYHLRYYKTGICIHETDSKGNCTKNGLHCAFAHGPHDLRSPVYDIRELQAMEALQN

B1: chrX:140365796:140365797:-_ENSMUSG00000031285_ENSMUST00000033642|mus_mus|mus_mus_mus_hu_False|48_108 (ssRNA)
RNA: GGGAGUUCUACAGUCCGACGAUCCUUCUCAUUACUUAGUGCCUGCAAGGUUCUGGUUCGGUAGAAGCUACAGUGGGCGCUGUGAGUGGGACUUGGAAACCCAUUCAUCCGGGAGCCUCGCAUGUUCCUGGAUGUCUUAUCUCUCAACAGAGGAUUGAGCAUCA
B2: chr11:100882373:100882374:+_ENSMUSG00000019302_ENSMUST00000044721|mus_mus|mus_mus_mus_hu_True|28_28 (ssRNA)
RNA: GGGAGUUCUACAGUCCGACGAUCUUCCUGGUUUGUGUUGAUUUCCUUCAGUUCAUUUUCAAUCUUCUCAAAAUUGGCCUCUAAGUCAAUCAUGUCCCGGGGGAAGGGCACCUCUGGGUUUUCACCGGUGUCCAUAAUCGGAAUCAACAGAGGAUUGAGCAUCA
B3: chr1:88750987:88750988:+_ENSMUSG00000053333_ENSMUST00000065694|mus_mus|motif|central (ssRNA)
RNA: GGGAGUUCUACAGUCCGACGAUCUGAUAAGCCUCUUGUGUCCUGUGGUAUGGGGGUGUUCUCAUCUUUCAUAACUGGAGUACGGGAAUCUUCUUUUCCUCUGUCAGGAGUAGAGAUUGACAAUUUCUUAACACCAUCAACCAGCAACAGAGGAUUGAGCAUCA
B4: chr1:225611761:225611762:-_ENSG00000143815_ENST00000272163|hu_mus|hu_hu_hu_mus_True|8_108 (ssRNA)
RNA: GGGAGUUCUACAGUCCGACGAUCCCAGGCCAUCGACCUCUGACCACUUCACCCUCAACAAACUUCCUACUUGGCAUUUUCUAAAAUUAGUCUGGCCGCGCUCCGGCGGGAACUCCAGCCACUCCAGGGAGAAUAGUAGCAGCCCAACAGAGGAUUGAGCAUCA
B5: chr1:180971808:180971809:-_ENSG00000135823_ENST00000258301|hu_mus|FALSE|FALSE (ssRNA)
RNA: GGGAGUUCUACAGUCCGACGAUCUUUUCUUAUGCUCAAUUCAGUUGCAUCCAAGUUGAAUUUUCUAGGAUUUGCUUCAACUAUGCUGAUGGUUUCAUCGAGGUCCUCCAGAUCCCACUCUAUGCUGCGGAGAUUGUUCCUCAGCAACAGAGGAUUGAGCAUCA
B6: 5721493_5721695_819_3pUTR_ENSMUSG00000024937_ENSMUST00000075606|mouse|control|control (ssRNA)
RNA: GGGAGUUCUACAGUCCGACGAUCCUCCUCAUCACUCUCAGCAAAGUCAUCCAGGUUUCCCACGUCACUAGGCUUCACACUCAUGAGGCUGGCCAGACUCUGCAUGUCAUCAUCCGUGGCACGGCCUUCUCGCAGCAGCACCCCCAACAGAGGAUUGAGCAUCA
B7: chr10:33214929:33214930:-_ENSG00000150093_ENST00000302278|hu_hu|hu_hu_hu_mus_True|18_78 (ssRNA)
RNA: GGGAGUUCUACAGUCCGACGAUCAACAAGUUCAUUGAAAAACUCUCCUCUGUCAGUAAGACUGAGCACAUUUUUGUAGCUAAAUGGGCUGGUGCAGUUUUGUUCACUUGUACAAGGGUUCCUGAGCUUUGCUGGGGUUGUGCUCAACAGAGGAUUGAGCAUCA
B8: chr17:57746147:57746148:+_ENSG00000141367_ENST00000269122|hu_hu|FALSE|FALSE (ssRNA)
RNA: GGGAGUUCUACAGUCCGACGAUCUUGCCCAGUCUUGCAAGCUGCCUGAAUAUAUUUAAAGUGCACAUCUGGGUCCUGGCUAAAGUUAACAAUGGAUCCCAGAAAAUAAAAGAGACCUUCAAAACUCUUGAAAGAUUCAAAAAGCAACAGAGGAUUGAGCAUCA
B9: chr19:8913615:8913616:-_ENSMUSG00000071658_ENSMUST00000096259|mus_hu|mus_mus_mus_hu_False|1_38 (ssRNA)
RNA: GGGAGUUCUACAGUCCGACGAUCAGGGUACCAAAACCUUCUGCCUGAAAUGGGUGCCCCACCCAGUAGGGAGUUGCAGCUGAAAGUAUCUGAUGCACUGACAGUUACUAUACGAAAGGAGGCCCCUGGGGAGGGCCCGAGAUCCAACAGAGGAUUGAGCAUCA
B10: chr8:81717444:81717445:+_ENSMUSG00000071064_ENSMUST00000098614|mus_mus|FALSE|FALSE (ssRNA)
RNA: GGGAGUUCUACAGUCCGACGAUCUAAUGUACACAAACCUUGACAGUAUGAGCGUCUGAACAUAAUAUGAGGAGUUAAAAAAAAAGAAAGAAAGAAAGAAAGAAAGAAAGAGAGAGAGAAAGAAAAGAAAGGACAGGAGAGAGACAACAGAGGAUUGAGCAUCA
B11: chr10:112657927:112657928:+_ENSG00000150593_ENST00000280154|hu_mus|FALSE|FALSE (ssRNA)
RNA: GGGAGUUCUACAGUCCGACGAUCAAAAAAAAAAAAAAAAAAAAAAACAAUAACAAAAACAAAAGGAAAAGAAAACCUGUACUGACAACUCUUACAGUUGAGAUCUGUUCUUGGUAACACCUAAGACUGUAAGAGUUGCUGUGCCAACAGAGGAUUGAGCAUCA
B12: chr2:49626764:49626765:+_ENSMUSG00000026764_ENSMUST00000028102|mus_hu|FALSE|FALSE (ssRNA)
RNA: GGGAGUUCUACAGUCCGACGAUCGCACACAUCUGUACACACAGAAACUCUACACAGCUCAAAAGACCUGAAACUGGUGUACUGCAGAUGGCUGGAGUAAGCAAGUAUAAAAAAAAAAUGGAAACUGUAGGGGGGGAAAAAUAACAACAGAGGAUUGAGCAUCA
B13: chr13:55803104:55803105:+_ENSMUSG00000045767_ENSMUST00000057844|mus_hu|FALSE|FALSE (ssRNA)
RNA: GGGAGUUCUACAGUCCGACGAUCGCACAGCACCAGUAAGUAGAUGUGCUGGAGGGUAGAGGAAGAGGAAUGAAUGUACGAAAGGCAGGGGAGAAAGGGAAGGGUAUGUAUAACAAAAUAAGGAAGGAAAAUAAACUGAAAGGGCAACAGAGGAUUGAGCAUCA
B14: chr4:148551591:148551592:-_ENSMUSG00000063077_ENSMUST00000060537|mus_hu|mus_mus_mus_hu_False|28_68 (ssRNA)
RNA: GGGAGUUCUACAGUCCGACGAUCACCUGACAAAAUUAAAUAUCCCUGUAAAUUAGACAAUAAGCAGCAGGUAACAAAGUCUUUGCUUUGGAAUAUGUGCCAGGAAAAAUCAUGUUUUUUUUAGAUCUCAAGAGACAGUUCACACAACAGAGGAUUGAGCAUCA
B15: chr1:58468927:58468928:-_ENSMUSG00000026034_ENSMUST00000148330|mus_mus|mus_mus_mus_hu_False|18_48 (ssRNA)
RNA: GGGAGUUCUACAGUCCGACGAUCAAUUACUGAAAAAGAUGUUCAUUACCUUAGCUAUGUACUUAAUGAACCAAAUUACCCAAACAACAUAAAAUGUGCAAUAUAAAAAUGUUAAGAAAAUAACUUACUGUACAAAAUAACUUACAACAGAGGAUUGAGCAUCA
B16: chr2:47387792:47387793:-_ENSG00000143933_ENST00000272298|hu_hu|motif|central (ssRNA)
RNA: GGGAGUUCUACAGUCCGACGAUCUUAGGACAAUGACAGUAAGAUAAGGGAAGAAAACAUGGAGGAAUGAAGUCCGGAUUACGGUACAUGCAUAUUUUUUUGACAGUAGGGAGAAACCUUUUACAGAUAAGUUACAAACAAAGACAACAGAGGAUUGAGCAUCA
B17: chr19:8913615:8913616:-_ENSMUSG00000071658_ENSMUST00000096259|mus_hu|mus_mus_mus_hu_False|98_108 (ssRNA)
RNA: GGGAGUUCUACAGUCCGACGAUCAGGGGGGCACCAAACCCUGCCUCAAAUGGGUGCCCCACCCAGUAGGGAGUUGCAGCUGAAAGUAUCUGAUGCAGAAGCAGUGACUAUACGAAAGGAGGCCCCUGGGGAGGGCCAGGCCAGCAACAGAGGAUUGAGCAUCA
B18: chr1:178664722:178664723:-_ENSMUSG00000057335_ENSMUST00000057037|mus_mus|motif|central (ssRNA)
RNA: GGGAGUUCUACAGUCCGACGAUCAGUCGUUGUUGCUGUCUUGCAGGGUCCUUACAAAUGUGUAAGACUGACAAAGGGUUACGGUGGACCUACAGGGAAACACAGAAGCAAUUCAAUGACUGGGAGUGCAACUAUCAACUACUCCAACAGAGGAUUGAGCAUCA

This test concerns the target T1, UNK ZnF1-3. The experiment in a line: nsRBNS (natural sequence RNA bind-n-seq); RBNS binding buffer (assumed for nsRBNS): 25 mM Tris pH 7.5, 150 mM KCl, 3 mM MgCl2, 0.01% Triton X-100, 500 ug/ml BSA, 20 U/ml SUPERase-In, 4 C; UNK is unkempt and MSI1 is Musashi-1; names of the RNAs are library labels; protein concentration not given here; high values mean tight binding.
For the molecule B1, the binding signal stood at 0.604 enrichment R.

On to B2, for which the binding signal amounted to 0.609 enrichment R.

Regarding B3, the binding signal is 0.776 enrichment R.

Molecule B4 came in with a binding signal of 1.34 enrichment R.

The molecule B5 returned a binding signal of 0.284 enrichment R.

B6 registered a binding signal of 0.928 enrichment R.

Turning to B7, the binding signal was found to be 1.36 enrichment R.

The molecule B8 returned a binding signal of 2.24 enrichment R.

Regarding B9, the binding signal is 1.39 enrichment R.

For B10, the binding signal is 4.04 enrichment R.

B11 gave a binding signal of 8.87 enrichment R.

B12 displayed a binding signal of 9.96 enrichment R.

For the molecule B13, the binding signal worked out at 5.32 enrichment R.

B14 came in with a binding signal of 1.18 enrichment R.

For the molecule B15, the binding signal is 0.974 enrichment R.

Regarding B16, the binding signal came out at 1.89 enrichment R.

With B17, the binding signal worked out at 1.63 enrichment R.

For the molecule B18, the binding signal stood at 1.23 enrichment R.
